Measurements published in PubChem BioAssay AID624330 (Southern Research Specialized Biocontainment Screening …, 2012).
In all, about 340,000 compounds went through this assay and about 2,100 (0.62%) were called active.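 The calls were made as follows: active = first-screen hits whose inhibition reached a set limit at any dose in the follow-up dose series; inconclusive = inhibition above the set first-screen limit but never retested; inactive = the rest.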 Only a sample is shown. Potency and affinity values are given separately.

Target: Rac GTPase-activating protein 1 (Homo sapiens) (UniProt Q9H0H5)
Assay: MgcRacGAP GTPase-activating activity inhibitors, confirmation, biochemical, ADP Hunter fluorescence, primary and confirmatory (AID 624330);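 also: fluorescence reports GDP produced by GAP-driven GTP hydrolysis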
Settings: MgcRacGAP-stimulated Rac1 GTP hydrolysis, at 30 µM, stronger effect = higher value, GST-tagged Rac1 F28L mutant substrate

Chain of Rac GTPase-activating protein 1 (Homo sapiens) (Q9H0H5 whole entry, looked up): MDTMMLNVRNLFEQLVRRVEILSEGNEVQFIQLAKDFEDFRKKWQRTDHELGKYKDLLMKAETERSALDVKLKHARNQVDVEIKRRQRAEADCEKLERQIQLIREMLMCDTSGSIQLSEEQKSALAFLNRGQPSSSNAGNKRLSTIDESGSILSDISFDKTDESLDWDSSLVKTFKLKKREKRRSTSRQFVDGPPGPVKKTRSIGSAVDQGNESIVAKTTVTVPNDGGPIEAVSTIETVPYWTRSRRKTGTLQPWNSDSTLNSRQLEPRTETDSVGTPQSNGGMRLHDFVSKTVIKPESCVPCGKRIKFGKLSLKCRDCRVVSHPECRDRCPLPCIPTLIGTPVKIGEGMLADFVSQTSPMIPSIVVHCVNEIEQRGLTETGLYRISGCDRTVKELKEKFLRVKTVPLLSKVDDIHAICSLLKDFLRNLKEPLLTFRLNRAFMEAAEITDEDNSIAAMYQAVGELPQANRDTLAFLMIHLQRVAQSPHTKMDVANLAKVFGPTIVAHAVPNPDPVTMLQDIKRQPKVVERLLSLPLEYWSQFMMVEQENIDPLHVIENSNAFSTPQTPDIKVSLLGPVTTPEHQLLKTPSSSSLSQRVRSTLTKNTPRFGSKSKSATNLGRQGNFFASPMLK

inhibition, inactive:
COc1cc(/C=N/NC(=S)NCCN2CCOCC2)cc(OC)c1OC 7.18%
S=C(NCCCN1CCOCC1)Nc1ccc(Nc2ccccc2)cc1 36.5%
S=C(NCCN1CCOCC1)N/N=C/c1ccccc1 6.95%
COc1cc(/C=N/NC(=S)NCCN2CCOCC2)cc(OC)c1O 15.1%
COc1cc(OC)c(OC)cc1/C=N/NC(=S)NCCN1CCOCC1 -4.53%
Fc1ccc(NC(=S)NCCN2CCOCC2)cc1 4.64%
O=S(=O)(c1cccc(-c2nc3ccccc3s2)c1)N1CCCC1 4.17%
Cc1cc(C(=O)N(NC(=O)C(C)C)c2ccccc2)cs1 5.75%
C=CCn1c(=O)c(C(=O)Nc2ccc(C)cn2)c(O)c2ccccc21 7.02%
CCOc1ccc(C(C(=O)NCC2CCCO2)N(Cc2ccccc2)C(=O)c2snc(C(N)=O)c2N)cc1 (stereo not given) 6.27%
C=CCc1cc(/C=N/n2cnnc2)cc(OCC)c1O 8.86%
C=CCc1cc(C=O)cc(OCC)c1O 4.85%
CCC(/C=C1\Oc2ccc(OC)cc2N1C)=C\c1sc2ccccc2[n+]1CCCS(=O)(=O)[O-] 20.6%
CSc1sc2ccccc2[n+]1CCCS(=O)(=O)[O-] 6.67%
O=C(COC(=O)c1cc(S(=O)(=O)N2CCOCC2)ccc1Cl)NCc1ccccc1 -0.98%
O=C(COC(=O)/C=C/c1ccc([N+](=O)[O-])cc1)Nc1ccc2[nH]c(=O)[nH]c2c1 8.57%
COc1ccc(Br)cc1CN(C)CC(=O)NCc1ccc(F)cc1 30.8%
COc1ccc(Br)cc1CN(C)CC(=O)NCCc1ccc(S(N)(=O)=O)cc1 -1.98%
COc1cccc(CNS(=O)(=O)c2ccc(N3CCCC3=O)cc2)c1 1.52%
Cc1ccccc1NC(=O)c1cccc(S(=O)(=O)N2CCCCC2)c1 3.86%
CC(C)C(O)(CC#CCN1CCCC1)c1ccccc1 (stereo not given) 6.41%
CCn1cc(CN2CCC(C(=O)Nc3cccc(-c4cccc(OC)c4)c3)CC2)c(C)n1 4.15%
Cc1ccc(OCCOC(=O)Cn2nc(C)c([N+](=O)[O-])c2C)cc1 7.43%
Cc1cccc(C)c1OCC(O)CN1CCN(c2ccccc2)CC1 (stereo not given) 4.36%
Cc1cccc(C(=O)Oc2ccc(/C=N/NC(=O)Cc3ccc([N+](=O)[O-])cc3)cc2)c1 1.03%
O=C(Oc1ccc(/C=N/n2cnnc2)cc1)c1cccc([N+](=O)[O-])c1 13.5%
CC1=NNC(=O)C1CC(=O)N/N=C/C(C)=C/c1ccccc1 (stereo not given) 13.2%
Cn1c(=O)c2c(nc(CN3CCCCC3)n2CCc2ccccc2)n(C)c1=O 18.6%
Cc1ccc(OCC(=O)N2CCN(S(=O)(=O)c3ccccc3[N+](=O)[O-])CC2)cc1 5.54%
CCCOc1ccc(/C=N/NC(=O)C(C)Sc2ccccn2)cc1OCC (stereo not given) 9.98%
Cc1ccc(/C=N/NC(=O)NN(C)c2ncc(C(F)(F)F)cc2Cl)cc1 4.41%
C=CCOc1ccc(/C=N/NC(=O)C(C)Sc2ccccn2)cc1OC (stereo not given) 6.97%
CN(NC(=O)Nc1ccc(Cl)cc1)c1ncc(C(F)(F)F)cc1Cl 7.17%
COc1ccc(/C=N/NC(=O)CCCC(=O)NC2CCCCC2)cc1 2.54%
COc1ccc(/C=N/NC(=O)CC(=O)NC2CCCCC2)cc1 6.51%
COc1cc(/C=N/NC(=O)CCC(=O)NC2CCCCC2)ccc1C 9.37%
COC(=O)c1ccc(/C=N/NC(=O)CC(=O)NC2CCCCC2)cc1 -3.55%
CCS(=O)(=O)N1CCC(C(=O)Nc2cc(Cl)ccc2O)CC1 6.74%
Cn1cc(CN2CCCC(C(=O)c3nccn3C)C2)c(-c2cccc(Cl)c2)n1 (stereo not given) 0.46%
COc1ccc(C)c2sc(N(CCCN(C)C)C(=O)CS(=O)(=O)c3ccc(F)cc3)nc12 2.17%
CCOC(=O)Cc1nnc(NC(=O)CSc2ccc(Cl)cc2)s1 0.78%
COc1ccc(C(=O)O/N=C(/c2ccccc2)c2ccncc2)cc1 4.95%
COc1ccc(C2C(=O)c3ccccc3C2=Nc2ccc(Br)cc2)cc1 (stereo not given) 8.86%
CCC(C)[C@H](NC(=O)OC(C)(C)C)C(=O)N/N=C/c1ccc2cc(OC)ccc2n1 (stereo not given in full) 7.33%
NS(=O)(=O)c1ccc(NC(=O)COC(=O)CCCN2C(=O)c3cccc4cccc(c34)C2=O)cc1 1.26%
Cc1cc(C(=O)Nc2ccc(F)cc2F)on1 9.92%
CCn1c(SCC(=O)NCc2ccc(F)cc2)nc2c(c1=O)SC(C)C2 (stereo not given) 18%
COc1cccc(/C=N/NC(=O)CSc2cccc3cccnc23)c1 5.24%
COc1ccc(C=NNC(=O)CCCC(=O)NN=Cc2ccc(OC)c(O)c2)cc1O 23%
CCOc1ccc(/C=N/NC(=O)C(OC)c2ccccc2)cc1 (stereo not given) 3.79%
O=C(CSc1cccc2cccnc12)N/N=C/c1cccc(O)c1 3.05%
C=CCOc1cccc(/C=N/NC(=O)C(OC)c2ccccc2)c1 (stereo not given) 7.19%
Oc1ccc(/C=N/NC(=S)NC2CC3CCC2C3)cc1 (stereo not given) 16.9%
COc1cccc(/C=N/NC(=S)NC2CC3CCC2C3)c1OC (stereo not given) -1.35%
CCOc1cc(/C=N/NC(=O)C(=O)N/N=C/c2ccc(O)c(OCC)c2)ccc1O 10.8%
CCCCc1nnc(NC(=O)CN2C(=O)C3CCCCC3C2=O)s1 (stereo not given) 6.64%
O=C(N/N=C\c1cn[nH]c1-c1ccccc1)c1ccc([N+](=O)[O-])cc1 9.27%
O=S(=O)(c1ccc(Cl)cc1)N1CCN(Cc2cccnc2)CC1 2.76%
Cc1c(C(=O)N2CCN(S(=O)(=O)c3ccccc3)CC2)oc2ccc(Br)cc12 2.23%
Cc1ccccc1SCC(=O)NCC(c1ccc(F)cc1)N1CCOCC1 (stereo not given) 8.44%
N#CC1(NC(=O)CN2CCc3ccccc3C2)CCCC1 -8.1%
C#CCN1C=CC(=O)[C@@H](OC(=O)Nc2ccc(C)cc2)[C@H]1c1ccccc1Br -0.32%
O=C(O)C1C2C=CC(C2)C1C(=O)NC1CCS(=O)(=O)C1 (stereo not given) 10.3%
O=C(NNC(=O)c1cccc(C(F)(F)F)c1)c1ccncc1 8.11%
Cc1cc(SCC(=O)Nc2ccc(O)cc2)n2ncc(-c3ccccc3)c2n1 4.14%
CC1(C)N=C(SCC(=O)Nc2ccc(Cl)cc2)C(c2ccc(Cl)cc2)=N1 2.66%
COc1cc(C(=O)NNC(=O)c2cc(=O)[nH]c3ccccc23)cc(OC)c1OC 5.5%
CCOc1ccc(/C=N/NC(=O)Nc2ccccc2)cc1 10.7%
COc1cc(/C=N/NC(=O)Nc2ccccc2)ccc1OC(C)=O 13.7%
CCN(CC)S(=O)(=O)c1ccc(OC)c(NC(=O)c2cn(CC)c3nc(C)ccc3c2=O)c1 7.32%
CCOC(=O)COc1cccc2c(=O)n(CC(N)=O)ccc12 3.81%
COc1ccc(C=C2NC(=S)NC2=O)cc1 14.2%
CCOc1ccc(/C=C2\NC(=S)NC2=O)cc1 -0.61%
COC(=O)Cc1ccc(NC(C)=O)cc1 3.66%
CC(=O)Nc1ccc(OC(=O)c2ccc(Cl)cc2)cc1 -3.42%
CCOC(=O)/C(=C/Nc1ccc(F)c(F)c1)[N+](=O)[O-] -8.37%
Cc1cc(C)c2[nH]c(=O)c(C(c3nnnn3C(C)(C)C)N3CCN(C(=O)c4ccco4)CC3)cc2c1 (stereo not given) 1.84%
CC(=O)c1ccc(N=Nc2ccc(N)cc2)cc1 0.6%
Cc1cc(N(C)C)ccc1N=Nc1ccc2ncccc2c1 3.61%
Nc1ccc(-c2nnc(-c3ccc(N)cc3)o2)cc1 12.9%
Nc1ccc(Sc2ccc([N+](=O)[O-])cc2)cc1 7.67%
Nc1ccc(SC(F)(F)F)cc1 -3.64%
CN(C)c1ccc(N=Nc2ccccc2Br)cc1 8.09%
Nc1ccc(-c2cnc(-c3ccc(N)cc3)nc2)cc1 9.16%
Nc1ccc(CCc2ccc(N)cc2)cc1 13.9%
Cc1ccccc1C(=O)OCC(=O)Nc1cccc(S(=O)(=O)N2CCCCC2)c1 11.7%
CN(C)S(=O)(=O)c1ccc(Cl)c(NC(=O)COc2ccccc2[N+](=O)[O-])c1 6.09%
CCN(CC1CCCO1)C(=O)c1cc(COc2ccc(OC)cc2Cl)on1 (stereo not given) -11.4%
C[C@H](CO)N1C[C@H](C)[C@@H](CN(C)C(=O)Nc2ccccc2)Oc2c(NS(=O)(=O)c3ccc(F)cc3)cccc2C1=O 3.18%
Cc1ccc(OCC(=O)Nc2ccc3oc(=O)ccc3c2)cc1 4.26%
O=C(Cc1ccsc1)N1CCN(S(=O)(=O)c2cccc(F)c2)CC1 -3.87%
CC1Cc2ccccc2N1C(=O)CN1CCCCC1 (stereo not given) 2.91%
CCN1CCN(CC(=O)N2c3ccccc3CC2C)CC1 (stereo not given) 22.6%
CN(Cc1cccc(F)c1)C(=O)C1CC(=O)N(c2ccc3c(c2)OCCO3)C1 (stereo not given) 4.27%
Cc1c(Cl)ccc(S(=O)(=O)N2CCN=C2c2ccccc2)c1Cl 4.68%
